Results from PubChem BioAssay AID1794842 (National Center for Advancing Translational Sciences (NCATS), 2023).
In all, about 2,800 compounds went through this assay and fewer than 10 were called active. Calls follow the shape of the dose curve; as a rule, active = well fitted curve in the direction sought with a large enough effect; inconclusive = small, poorly fitted or top-dose-only effect, or another doubt; inactive = no such curve, though single readings can be large or run the other way. These entries were drawn from the full list.

target: Metallo-beta-lactamase type 2 (Klebsiella pneumoniae) (UniProt C7C422); assay: qHTS to identify inhibitors of the New Delhi Metallo-beta-lactamase (NDM): Meropenem screen against the machine-based learning selections.; also: % of control where 0% means no effect; conditions: Purified NDM-1, meropenem hydrolysis, absorbance 300 nm; series mostly up to 38.4 µM; activity change, negative = inhibition: at the top concentration
Description: Assay Submitter (PI): James Inglese Ph.D., Patricia Dranchak Ph.D., Mahesh Aitha Ph.D. Assay Development and Screening Technology Laboratory (ADST) National Center for Advancing Translational Sciences (NCATS), Rockville, MD National Institute of Health (NIH), Bethesda, Maryland The metallo-beta-lactamases (MBL) are a main antibiotic resistance mechanism evolved by bacteria. There is an urgent clinical need for MBL inhibitors to mitigate this growing threat. To support a machine-based learning study, qHTS has been used to experimentally test inhibitors identified by prediction tools.
PROTOCOL TABLE (as described by Inglese et al., 2007) SEQUENCE No. (e.g., 1, 2, 3, etc.); […] (e.g., enzyme, Incubation, Reagent, etc.); VALUE; DESCRIPTION Primary Screen 1; NDM-1; 4 uL of 3 nM enzyme [2 nM final] in 50 mM HEPES (pH 7.0), 1 uM […], 0.01% Tween20; Use BioRaptr to dispense into two sets of Aurora black, clear bottom high base 1536-well plates 2; Compounds; 23 nL; Use Pin Tool (Wako) to transfer DMSO control and library compounds in DMSO 3; Incubate; >30 min 4a; Reagent; 2 uL of 50 uM nitrocefin [16.7 uM final] to one set of assay plates 4b; Reagent; 2 uL of 150 uM meropenem [50 uM final] to second set of assay plates 5a; Incubate; 15 min 5b; Incubate; 30 min 6a; Detector; Absorbance at 485 nm (bandwidth = 5 nm, 25 flashes/well) on Tecan Infinity 6b; Detector; Absorbance at 300 nm (bandwidth = 5 nm, 25 flashes/well) on Tecan Infinity NOTES (numbers refer to sequence above) 1; Column 1 of each plate received assay buffer without enzyme and columns 2-48 received enzyme for a final assay concentration of 2 nM. 2; Control plate contained DMSO in columns 1, 2, 3, and 4. 3; Compound interaction with enzyme. 4; Nitrocefin and meropenem substrates were prepared in the same assay buffer as step 1 for a final assay concentration of 16.7 uM and 50 uM, respectively, and added to all wells across respective sets of assay plates. 5; Default reader settings were applied for absorbance read at 485 nm (nitrocefin) or 300 nm (meropenem), bandwidth = 5 nm, 25 flashes/well. References: Inglese J, Shamu CE, Guy RK. 2007. Reporting data from high-throughput screening of small-molecule libraries. Nat Chem Biol. doi:10.1038/nchembio0807-438 Yasgar A, Shinn P, Jadhav A, Auld D, Michael S, Zheng W, Austin CP, Inglese J, Simeonov A. 2008. Compound Management for Quantitative High-Throughput Screening. J Lab Autom 13:79 - 89. doi:10.1016/j.jala.2007.12.004

Chain of Metallo-beta-lactamase type 2 (Klebsiella pneumoniae) (C7C422 whole entry, looked up): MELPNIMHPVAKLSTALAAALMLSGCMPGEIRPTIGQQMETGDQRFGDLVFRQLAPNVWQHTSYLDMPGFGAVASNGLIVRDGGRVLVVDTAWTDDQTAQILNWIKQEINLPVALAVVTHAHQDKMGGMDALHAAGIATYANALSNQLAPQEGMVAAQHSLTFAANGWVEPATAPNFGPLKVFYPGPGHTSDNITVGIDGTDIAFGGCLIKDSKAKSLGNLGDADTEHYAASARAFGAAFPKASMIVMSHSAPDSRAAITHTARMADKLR

SMILES | activity change, negative = inhibition
COc1ccc(C(=O)NC[C@H]2O[C@@H](CC(=O)N3CCN(c4ccccc4OC)CC3)[C@H](O)[C@@H]2O)cc1 | 0.607% (inactive)
COc1ccc(CN2C(=O)[C@@H]3C[C@@H](O)CN3C3(CN(C4CCC4)C3)C2=O)cc1 | 1.51% [at 57.5 µM] (inactive)
O=C(Cc1ccccc1Cl)N1CCC(Cc2nc(-c3ccc(F)cc3)no2)CC1 | -1.26% (inactive)
Cc1[nH]c2c(c1C(=O)N1CCCC(CCc3ccc(F)cc3)C1)C(=O)CCC2 (configuration not stated) | 2.19% (inactive)
O=C(c1ccccc1Cl)N1CCC2(CC1)Cc1ccccc1NC2=O | 0.724% (inactive)
Cc1ccc(C(=O)NC2CCN(c3cn[nH]c(=O)c3)CC2)cc1C | 5.44% (inactive)
O=C(NC1CCCCC1)O[C@@H]1CO[C@H]2[C@@H]1OC[C@@H]2NS(=O)(=O)c1ccc(Cl)cc1 | -0.326% (inactive)
O=C(Nc1ccc(C2(C(=O)NCc3ccco3)CCCCC2)cc1)C1CC1 | 0.56% (inactive)
CN1Cc2ccc(NCc3ccccc3)nc2C(C)(C(=O)NCCc2cnc[nH]2)C1 (configuration not stated) | 7.8% [at 57.5 µM] (inactive)
CN1c2cccnc2CN(Cc2cccc(Cl)c2)CC[C@H]1CO | 0.122% [at 57.5 µM] (inactive)
COc1ccc2nc(C[C@@H]3C[C@@H](C(C)C)[C@H](CNC(=O)Nc4ccc(F)cc4)C=C3C)[nH]c2c1 | 0.701% (inactive)
COc1ccc(C(=O)N2C[C@@H]3OCC(=O)N(Cc4nccn4C)[C@@H]3C2)cc1 | 0.225% [at 57.5 µM] (inactive)
COc1ccccc1CN1CC(c2noc(-c3ccc(C)cc3C)n2)CC1=O (configuration not stated) | -1.43% (inactive)
COc1ccccc1-c1ccc2ncc(Nc3cccc(N[S+](C)(=O)[O-])c3)n2n1 | 17.9% [at 57.5 µM] (inactive)
Cc1nccn1-c1ccccc1CNC1CCC2(CCNCC2)CC1 | 37.8% (inactive)
COC(=O)[C@H](NC(=O)[C@@H]1C[C@@H](NS(=O)(=O)c2cccc(C(F)(F)F)c2)CCN1C(=O)CCC(=O)O)C(C)C | 0.233% (inactive)
C=CCNC(=O)[C@@H]1Cc2cn(Cc3ccncc3)c3cccc(c23)[C@H](CC(C)C)N1 | 5.07% [at 57.5 µM] (inactive)
COc1cccc(CN2C[C@@H]3C(C(=O)O)[C@@H]3C2)c1OCCn1ccnc1 (some centres not stated) | 37.8% (inactive)
COC(=O)CO[C@@H]1CO[C@H]2[C@@H]1OC[C@@H]2NC(=O)Nc1cccc(C(F)(F)F)c1 | -0.0488% [at 57.5 µM] (inactive)
c1cc(-c2n[nH]c(CNC3CCC4(CCNCC4)CC3)n2)ccn1 | 33.1% (inactive)
COCC(=O)N1CCc2nc(N(C)CCc3ccncc3)[nH]c(=O)c2CC1 | 1.22% (inactive)
O=C1CC(C(=O)O)C2(CCN(c3cc(C(=O)O)c4ccccc4n3)CC2)N1 (configuration not stated) | 8.2% (inactive)
O=C1Nc2ccc(/C=C/c3ccccc3)cc2C(=O)N2CC[C@H](NS(=O)(=O)c3cccs3)[C@@H]12 | 3.88% (inactive)
COC(=O)c1ccc2nc(C[C@@H]3C[C@@H](C(C)C)[C@H](CNCc4ccccc4F)C=C3C)[nH]c2c1 | -1.26% (inactive)

SMILES | activity change, negative = inhibition
CCCCc1cc(C[C@@H]2C[C@H](NC(=O)NCC)C2(C)C)no1 | -2.11% [at 57.5 µM] (inactive)
COCC(=O)N1CC[C@@H](CC(=O)O)[C@@H](CC2=NCCc3cc(OC)ccc32)C1 | 14.6% [at 57.5 µM] (inactive)
O=C(Nc1cccnc1)N1CCOC[C@H](Oc2ccccc2)C1 | 2.3% [at 57.5 µM] (inactive)
c1c(CC2CCCCC2)nnn1[C@H]1CO[C@H]2[C@@H]1OC[C@@H]2NCC1CCCCC1 | -1.06% [at 57.5 µM] (inactive)
O=C(Nc1ccc(F)cc1)N1C[C@@H]2OCC(=O)N(Cc3ccc(OC(F)(F)F)cc3)[C@@H]2C1 | -0.897% (inactive)
O=C(Nc1ccc(Oc2ccccc2)cc1)N[C@H]1CO[C@H]2[C@@H]1OC[C@H]2OC(=O)Nc1cccc(C(F)(F)F)c1 | 1.79% (inactive)
Cc1cc(C(=O)N[C@@H]2C[C@H](Cn3cc(C4CC4)nn3)[C@@H](O)[C@H]2O)no1 | 30.9% [at 57.5 µM] (inactive)
Cc1cc(-c2ccccc2)nc(CN2CC[C@@](O)(C3CCC3)[C@H](C)C2)n1 | 1.38% (inactive)
CCOCCN1C(=O)COC[C@@H]1[C@H](O)c1ccc(NC(=O)Cc2ccccc2)cc1 | -0.552% [at 57.5 µM] (inactive)
COCC(=O)N[C@H]1C[C@H]2C(=O)NC[C@@H](CCC(=O)N3CCN(c4ccccn4)CC3)N2C1 | 5.83% (inactive)
COc1ccc(OC)c(S(=O)(=O)N2CCCC(Cn3c(C)nc4cccnc43)C2)c1 (configuration not stated) | 0.467% (inactive)
O[C@@H]1C[C@@H](c2nc(-c3ccc4c(c3)OCO4)no2)N(Cc2cc3ccccc3o2)C1 | 3.26% [at 57.5 µM] (inactive)
CC1=C[C@@H](CNC(=O)COCC(=O)O)[C@H](C(C)C)C[C@H]1Cc1nc2ccc(C)cc2[nH]1 | 41.1% [at 57.5 µM] (inactive)
NCCn1cc(C(=O)NCCS(=O)(=O)N2CCCC2)nn1 | -0.385% (inactive)
C=CCN1CCN(C(=O)[C@@H]2Cc3c[nH]c4cccc(c34)[C@H](CC(C)C)N2)CC1 | 4.68% [at 57.5 µM] (inactive)
COc1ccc(-c2noc([C@@H]3C[C@H](NCc4ccc(N(C)C)cc4)CN3C)n2)cc1 | -5.46% [at 57.5 µM] (inactive)
COc1cc(F)cc(-c2cnc3[nH]cc(CC(=O)NCc4cccnc4)c3c2)c1 | 1.07% [at 57.5 µM] (inactive)
Oc1cccc(Nc2cnc3ccc(-c4ccc(F)cc4)nn23)c1 | 11.4% [at 57.5 µM] (inactive)
CCc1ccc(-c2nc(C3CC(=O)N(c4ccc(C)cc4)C3)no2)cc1 (configuration not stated) | 1.01% (inactive)
COc1ccc([C@@H](NC(=O)c2ccc3cccc(F)c3n2)C2CC(O)C2)cn1 (some centres not stated) | 3% (inactive)
COc1ccc(Nc2cc3c(cn2)CN(CCc2ccccc2)CCN3)cc1 | -0.503% [at 57.5 µM] (inactive)
COc1ccc(-c2noc([C@@H]3Cc4nc[nH]c4CN3C(=O)Nc3ccc(C)cc3)n2)cc1 | 7.68% [at 57.5 µM] (inactive)
CCOC(=O)N1CCN(C(C(=O)O)c2ccc(OC)nc2OC)CC1 (configuration not stated) | 29% (inactive)
